Records with an inconclusive call do not appear. Where a call stands in place of a potency, no number is given. The source made the active and inactive calls. Calls follow the shape of the dose curve; as a rule, active = well fitted inhibition curve with a large enough effect; inconclusive = small, poorly fitted or top-dose-only effect; inactive = flat fitted curve, though single readings scatter.
Potency is read from the fitted curve at half-maximal effect.

For one assay, the system named is CP268. The assay can be described thus: qHTS profiling for inhibitors of Plasmodium falciparum proliferation (AID 504749). Also: nearly all actives have a fitted effect of over 60% in size. The following applies: P. falciparum in erythrocytes, SYBR Green DNA, 72 h; series mostly up to 28.7 µM. The procedure, abridged:
(§1)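 SYBR Green fluorescence (ex 485 nm, em 535 nm) reports parasite DNA after 72 h compound exposure of infected red cells at 0.3% parasitemia, 2.5% hematocrit; signal normalized to 0.29 uM artemisinin and vehicle wells.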
In the case of `NCC(=O)CCC(=O)O`, the Potency entry was “inactive”.

On to `COc1ccc2[nH]c(S(=O)Cc3ncc(C)c(OC)c3C)nc2n1` (stereo unspecified), for which the Potency entry is “inactive”.

Turning to `CC(CN1c2ccccc2Sc2ccccc21)N(C)C` (stereo unspecified), the Potency result is “inactive”.

For `OCc1cc(C(O)CNCCCCCCOCCCCc2ccccc2)ccc1O` (stereo unspecified), the Potency result is “inactive”.

For the compound `NC1CCN(c2cccc(Cl)n2)CC1`, the Potency result was “inactive”.

`C#CCN(C)Cc1ccccc1`: the Potency result was “inactive”.

As to `CCOC(CN1CCN(CC(C)C(=O)c2ccccc2)CC1)c1ccccc1` (stereo unspecified), the Potency entry is “inactive”.

With `O=C1c2c(O)cccc2Cc2cccc(O)c21`, the Potency result is “inactive”.

For `CCCCN1CCCC[C@H]1C(=O)Nc1c(C)cccc1C`, the Potency result was “inactive”.

As for `CC(C(O)c1ccc(O)cc1)N1CCC(Cc2ccccc2)CC1` (stereo unspecified), the Potency is 15.1 µM (active).

Take `CNCCCC1c2ccccc2C=Cc2ccccc21`: the Potency entry is “inactive”.

Turning to `CCCn1cnc2c1c(=O)n(CCCCC(C)=O)c(=O)n2C`, the Potency entry was “inactive”.

A further assay deals with CP269. The assay is described as above. The following applies: P. falciparum in erythrocytes, SYBR Green DNA, 72 h; series mostly up to 28.7 µM. The procedure, abridged:
as §1
As to `NCC(=O)CCC(=O)O`, the Potency result was “inactive”.

Turning to `CSc1ccc2c(c1)N(CCC1CCCCN1C)c1ccccc1S2` (stereo unspecified), the Potency is 10.7 µM (active).

As for `COc1ccc2[nH]c(S(=O)Cc3ncc(C)c(OC)c3C)nc2n1` (stereo unspecified), the Potency result was “inactive”.

Take `CC(CN1c2ccccc2Sc2ccccc21)N(C)C` (stereo unspecified): the Potency entry is “inactive”.

As for `OCc1cc(C(O)CNCCCCCCOCCCCc2ccccc2)ccc1O` (stereo unspecified), the Potency entry was “inactive”.

With `NC1CCN(c2cccc(Cl)n2)CC1`, the Potency entry is “inactive”.

`C#CCN(C)Cc1ccccc1`: the Potency result is “inactive”.

For the compound `CCOC(CN1CCN(CC(C)C(=O)c2ccccc2)CC1)c1ccccc1` (stereo unspecified), the Potency entry is “inactive”.

Take `O=C1c2c(O)cccc2Cc2cccc(O)c21`: the Potency result is “inactive”.

`c1ccc(CN(CC2=NCCN2)c2ccccc2)cc1`: the Potency result was “inactive”.

Turning to `CN(C)CCN(Cc1ccccc1)c1ccccn1`, the Potency result is “inactive”.

With `CCCCN1CCCC[C@H]1C(=O)Nc1c(C)cccc1C`, the Potency entry was “inactive”.

For the compound `CC(C(O)c1ccc(O)cc1)N1CCC(Cc2ccccc2)CC1` (stereo unspecified), the Potency is 12 µM (active).

Consider `CCN(CC)CCNC(=O)c1c(C)[nH]c(/C=C2\C(=O)Nc3ccc(F)cc32)c1C`, for which the Potency was 5.36 µM (active).

In the case of `CN1CCC[C@@H]1Cc1c[nH]c2ccc(CCS(=O)(=O)c3ccccc3)cc12`, the Potency result was “inactive”.

Take `CN1CCN(C2Cc3ccccc3Sc3ccc(Cl)cc32)CC1` (stereo unspecified): the Potency entry is “inactive”.

The subject of the next assay is CP286. Described as above. The following applies: P. falciparum in erythrocytes, SYBR Green DNA, 72 h; series mostly up to 28.7 µM. A digest of the protocol:
as §1
On to `NCC(=O)CCC(=O)O`, for which the Potency result was “inactive”.

`Oc1ccc(C(O)CNCCCCCCNCC(O)c2ccc(O)c(O)c2)cc1O` (stereo unspecified): the Potency is 7.08 µM (active).

As for `CSc1ccc2c(c1)N(CCC1CCCCN1C)c1ccccc1S2` (stereo unspecified), the Potency was 11.2 µM (active).

On to `CNCCC(Oc1ccc(C(F)(F)F)cc1)c1ccccc1` (stereo unspecified), for which the Potency was 10 µM (active).

In the case of `CN(C)CCCN1c2ccccc2Sc2ccc(Cl)cc21`, the Potency was 12.6 µM (active).

`CC(CN1c2ccccc2Sc2ccccc21)N(C)C` (stereo unspecified): the Potency result was “inactive”.

On to `OCCN1CCN(CCCN2c3ccccc3Sc3ccc(Cl)cc32)CC1`, for which the Potency was 3.16 µM (active).

With `NC1CCN(c2cccc(Cl)n2)CC1`, the Potency result was “inactive”.

Consider `CNC(=O)Oc1ccc2c(c1)[C@]1(C)CCN(C)[C@@H]1N2C`, for which the Potency was 7.08 µM (active).

As for `C#CCN(C)Cc1ccccc1`, the Potency entry was “inactive”.

Turning to `CCOC(CN1CCN(CC(C)C(=O)c2ccccc2)CC1)c1ccccc1` (stereo unspecified), the Potency entry was “inactive”.

Take `O=C1c2c(O)cccc2Cc2cccc(O)c21`: the Potency result was “inactive”.

On to `CCCCN1CCCC[C@H]1C(=O)Nc1c(C)cccc1C`, for which the Potency result was “inactive”.

With `Cc1ccc2nc(N)[nH]c(=O)c2c1Sc1ccncc1`, the Potency is 2.82 µM (active).

As to `CCN(CC)CCNC(=O)c1c(C)[nH]c(/C=C2\C(=O)Nc3ccc(F)cc32)c1C`, the Potency is 11.2 µM (active).

`CNCCCC1c2ccccc2C=Cc2ccccc21`: the Potency entry was “inactive”.

For the compound `CCCn1cnc2c1c(=O)n(CCCCC(C)=O)c(=O)n2C`, the Potency result was “inactive”.

Consider `CCOc1nc2cccc(C(=O)O)c2n1Cc1ccc(-c2ccccc2-c2nn[nH]n2)cc1`, for which the Potency result is “inactive”.

The values above are taken from PubChem BioAssay (NCATS).
